Compounds with a hit are over-represented: about 3.3% of the library has one in this group of screens.
AmpC no deterg: qHTS Inhibitors of AmpC Beta-Lactamase (assay without detergent); AmpC nitrocefin hydrolysis, absorbance 480 nm, 0.0001% Triton; hit rate 0.52% among 330,000; Potency, µM (series often up to 57.1 µM), inactives show top-dose activity change, negative = inhibition, hits mostly inhibitors; P00811;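 also: plate controls were no compound for no effect and no enzyme for full effect; nearly all actives have a fitted effect of over 20% in size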
Target sequence (P00811 whole entry, looked up): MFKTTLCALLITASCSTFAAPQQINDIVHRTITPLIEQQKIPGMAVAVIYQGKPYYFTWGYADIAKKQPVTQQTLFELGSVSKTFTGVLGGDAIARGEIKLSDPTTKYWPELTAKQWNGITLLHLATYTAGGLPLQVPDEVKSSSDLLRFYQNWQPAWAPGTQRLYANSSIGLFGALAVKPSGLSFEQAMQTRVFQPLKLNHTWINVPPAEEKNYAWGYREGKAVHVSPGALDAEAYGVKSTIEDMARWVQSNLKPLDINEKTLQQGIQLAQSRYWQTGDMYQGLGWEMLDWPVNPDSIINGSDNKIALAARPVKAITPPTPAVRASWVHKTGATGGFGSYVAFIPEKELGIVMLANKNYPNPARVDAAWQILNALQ
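AmpC (5.3 nM in the dispensed reagent) in 20 mM phosphate pH 7.0 with 0.01% (detergent screen) or 0.0001% Triton X-100 was preincubated with compounds for 15 min at room temperature. Nitrocefin was then added from an 800 uM solution, and hydrolysis was followed at 480 nm.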
Sm TGR inh: qHTS Assay for the Inhibitors of Schistosoma Mansoni Peroxiredoxins | Schistosoma mansoni thioredoxin glutathione reductase (TGR), Q962Y6 | purified TGR, DTNB reduction, TNB absorbance 405 nm | Potency, µM (highest dose often 114 µM), without a hit: top-dose activity change, negative = inhibition, most hits filed as inhibitors | hit rate 3% among 360,000 | AID 485364, 2010; also: nearly all actives have a fitted effect of over 60% in size
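TGR 20 nM + NADPH 100 uM (dispensed conc.), cpd preinc 15 min RT; start with NADPH (500 uM addition) then DTNB (15 mM addition). Kinetic TNB absorbance, 405 nm filter. Four-parameter Hill fit across titration.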
AmpC detergent: qHTS Inhibitors of AmpC Beta-Lactamase (assay with detergent); P00811; AmpC hydrolysis of nitrocefin, absorbance 480 nm, 0.01% Triton; Potency, µM (titrated, usually from 114 µM), inactives show top-dose activity change, negative = inhibition, actives largely listed as inhibitors; hit rate 0.041% among 370,000; AID 485294, 2010;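 also: 0% = no-compound wells and -100% = no-enzyme wells; nearly all actives have a fitted effect of over 25% in size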
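AmpC (5.3 nM in the dispensed reagent) in 20 mM phosphate pH 7.0 with 0.01% (detergent screen) or 0.0001% Triton X-100 was preincubated with compounds for 15 min at room temperature. Nitrocefin was then added from an 800 uM solution, and hydrolysis was followed at 480 nm.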
An asterisk follows results filed as active; ? = inconclusive; · = not tested or not shown; [ ] = dose if it differs, or a comment. Calls follow the shape of the dose curve; as a rule, active = well fitted curve in the direction sought with a large enough effect; inconclusive = small, poorly fitted or top-dose-only effect, or another doubt; inactive = no such curve, though single readings can be large; an effect the other way counts as inactive or inconclusive. Unless noted, % is scaled to controls: 0 for no effect and ±100 for the full control effect; potency is read from the fitted curve at half-maximal effect.

SMILES | AmpC no deterg | Sm TGR inh | AmpC detergent
CCOc1ccccc1N(C)C(=O)c1cc(S(=O)(=O)NCc2ccc(C)cc2)ccc1F | · | 1% | 6%
O=C(NCc1ccc(Cl)cc1)c1ccc(CNS(=O)(=O)c2ccc(F)cc2)cc1 | · | 12% | 11%
CN(C)S(=O)(=O)N(CC(=O)NCCSCc1ccccc1Cl)c1ccccc1 | · | 10% | 1%
CC(=O)N1c2ccccc2C(CBr)=CC1(C)C | -11% | 13µM* | 4%
OCCCc1n[nH]c(=S)n1-c1ccccc1 | 183% | 45µM* | 0%
CC(C)Oc1ccc(CNC(=O)c2ccc3nc(C(C)C)oc3c2)cc1 | · | 0% | 16%
COc1ccccc1S(=O)(=O)Cc1ccc(C(=O)NCc2ccc(Cl)cc2)o1 | · | -4% | 5%
Cc1ccc(NC(=O)Cn2nc(C(F)(F)F)c3c2CCC3)cc1C | · | 5% | 13%
Cc1ccc(C)c(N2CCN(C(=O)C3CCN(S(=O)(=O)c4cn(C)cn4)CC3)CC2)c1 | · | 0% | ?
COc1cccc2sc(N(Cc3cccnc3)C(=O)Cc3ccccc3)nc12 | · | -5% | -3%
Cc1cccc(NC(=S)NCC23C=CC(O2)C2C(=O)N(c4ccc(Cl)cc4)C(=O)C23)c1 (stereo not drawn) | -40% | 3.2µM* | -13%
O=C(c1ccco1)N1CCN(C(=O)c2sccc2-c2ccccc2)CC1 | -2% | 40µM* | ?
O=C(NCC(c1cccnc1)N1CCc2ccccc21)c1ccc(F)cc1 (stereo not drawn) | · | -10% | -6%
Cc1cc(C)cc(C(=O)N2CC(=O)Nc3ccccc32)c1 | -1% | 7% | -3%
CC[C@@H]1CC=C[C@H]2[C@H]1C(=O)N(Cc1ccccc1)[C@H]2c1ccoc1 | -7% | ? | 3%
Cc1coc2c1C(=O)C(=O)c1c-2ccc2c1CCCC2(C)C | 10µM* | 10µM* | -1%
Fc1ccc(-n2ncc3c(Nc4cccc(Cl)c4)ncnc32)cc1 | · | 5% | 7%
Cc1cc(C=O)c(C)n1-c1ccc(N2CCOCC2)c([N+](=O)[O-])c1 | -6% | -1% | -9%
Cc1ccc(NC(=O)/C=C/c2ccco2)nc1 | -11% | -17% | -1%
CC(C)N1CCN(C(=O)c2ccc(NC(=O)c3ccc(Br)o3)cc2)CC1 | -1% | 22µM* | ?
C[C@H]1COC2=C1C(=O)C(=O)c1c2ccc2c1CCCC2(C)C | ? | 4µM* | 1%
O=C(COC(=O)c1ccc(F)c(S(=O)(=O)N2CCOCC2)c1)NCc1ccco1 | -5% | -20% | 3%
C=CCc1cc(/C=C2/NC(=S)NC2=O)cc(OC)c1O | -29% | 5% | 3%
CCOC(=O)C1=C(c2ccccc2)N=c2s/c(=C\c3cc(OC)c(OC)c(OC)c3)c(=O)n2C1c1cccs1 (stereo not drawn) | -10% | 12% | 4%
Cc1nnc2n(C3CCCCC3)c(=O)c3c4c(sc3n12)CCC4 | -6% | -25% | 3%
SMILES | AmpC no deterg | Sm TGR inh | AmpC detergent
COc1ccc(Cl)cc1NC(=O)COc1ccc(S(=O)(=O)N2CCOCC2)cc1C | -19% | 8% | 28µM*
CC(C)CC(=O)/C(=C/c1ccc(N(C)C)cc1)n1cncn1 | -16% | 4% | 5%
CCn1ccc2cc(S(=O)(=O)N3CCCN(C(=O)Nc4ccc(C)c(F)c4)CC3)ccc21 | · | -16% | -7%
COc1ccc2oc(=O)cc(CN3CCN(c4ccccc4OC)CC3)c2c1 | · | 1% | 24%
O=C(O)c1ccc(N/N=C/C2=C(N3CCOCC3)C(=C\c3ccccc3)/CC2)cc1 | ? | 18µM* | -15%
COc1ccc(-n2c(CN3CCOCC3)nc3ccc([N+](=O)[O-])cc3c2=O)c(OC)c1 | 96% | 45µM* | -12%
O=C(O)c1ccc(O)c2ncccc12 | -10% | -10% | -5%
Cc1ccc2ncccc2c1NS(=O)(=O)c1ccccc1 | -15% | -26% | 8%
O=C(NCCc1ccccc1)c1sc2ncccc2c1-n1cccc1 | · | 7% | -5%
Cc1ccc(C2C(C(=O)c3cccs3)=C(O)C(=O)N2CCN2CCOCC2)o1 (stereo not drawn) | 0% | 20µM* | ?
O=C(c1ccc(Cl)c([N+](=O)[O-])c1)N1CCN(c2ccccn2)CC1 | -12% | 4% | 1%
COc1ccc(NC(=O)CC2C(=O)N(c3cccc(OC)c3)C(=O)N2CCC2=CCCCC2)cc1 (stereo not drawn) | · | 6% | 10%
CC(C)CC1NC(=O)N(CC(=O)Nc2ccc(-c3ccccc3)cc2)C1=O (stereo not drawn) | -13% | -7% | -3%
Cc1ccc(NC(=O)C2CCC(CNS(=O)(=O)c3ccc4c(c3)CCCC(=O)N4)CC2)c(C)c1 (stereo not drawn) | · | 5% | 0%
Cc1ccc(-c2nc3c(c(=O)[nH]c(=O)n3Cc3ccccc3)n2Cc2ccccc2)o1 | -33% | 18µM* | 1%
CC(=O)Nc1ccc(Cl)c(C(N)=O)c1 | -12% | 7% | -3%
CC(O)CNc1ccc([N+](=O)[O-])cc1S(=O)(=O)N1CCOCC1 (stereo not drawn) | -13% | -4% | 0%
O=C(N/C=C/c1ccco1)NCc1ccccc1 | -39% | 25µM* | -6%
OCc1ccc(O)c2ncccc12 | -13% | 22µM* | -4%
Cc1ccc(C(=O)c2coc3c2C(=O)C(=O)c2ccccc2-3)cc1 | -39% | ? | 2%
CCOC(=O)c1c(S(=O)(=O)N2CCC(C(=O)N3CCN(c4ccc(F)cc4)CC3)CC2)c(C)n(C)c1C | · | -18% | -5%
CCN(CC)CCOC(=O)c1ccc(NC(=O)c2cc3cc(OC)ccc3oc2=O)cc1 | · | 10% | 0%
COc1cc(/C=C2\C(=O)ON=C2c2ccccc2)cc(Br)c1O | -28% | 1.6µM* | -2%
CCOc1cc(/C=C(\C#N)C(N)=O)ccc1OS(=O)(=O)c1ccccc1 | -15% | -12% | ?
Cc1ccn2cc(CCNC(=O)Cc3cccs3)nc2c1 | -7% | 12% | 7%
SMILES | AmpC no deterg | Sm TGR inh | AmpC detergent
CCOC(=O)C1C2C=CC3(CN(c4ccc(Cl)c(F)c4)C(=O)C13)O2 (stereo not drawn) | -10% | 3% | -10%
O=C1CCC/C(=N/NC(=O)c2ccc(NS(=O)(=O)c3cccs3)cc2)C1 | ? | ? | -3%
Cc1cc(N2CCNCC2)nc2ccccc12 | -20% | 22µM* | -7%
CCOc1ccccc1Nc1nc(-c2ccc(C)cc2)c(CC(=O)O)s1 | · | 40µM* | -4%
CC(=NCc1ccco1)c1c(O)n(Cc2ccccc2)c(=O)[nH]c1=O | -30% | 35µM* | ?
CS(=O)(=O)c1oc(-c2ccc(F)cc2)nc1S(=O)(=O)c1ccc(Cl)cc1 | · | 0.71µM* | 11%
CCCOC(=O)C1C2C=CC3(CN(c4ccc(Cl)c(F)c4)C(=O)C13)O2 (stereo not drawn) | 7.1µM* | 0% | 5%
O=C(c1ccc(F)cc1)c1cn(Cc2ccccc2)c2cc3c(cc2c1=O)OCO3 | · | 3% | 1%

Source: PubChem (National Center for Advancing Translational Sciences (NCATS))
